Rv3671c protease: Rv3671c serine protease inhibitors, primary screen, biochemical, fluorescence polarization, M. tuberculosis H37Rv | P9WHR9 | 320,000 compounds, 0.048% hits | inhibition, % at 5.96 µM; in the data active = inhibition above about 38%;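 also: extracellular domain of Rv3671c used as enzyme; 0% = enzyme with DMSO and 100% = no enzyme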
Target sequence (P9WHR9 whole entry, looked up, the tested form may be a part): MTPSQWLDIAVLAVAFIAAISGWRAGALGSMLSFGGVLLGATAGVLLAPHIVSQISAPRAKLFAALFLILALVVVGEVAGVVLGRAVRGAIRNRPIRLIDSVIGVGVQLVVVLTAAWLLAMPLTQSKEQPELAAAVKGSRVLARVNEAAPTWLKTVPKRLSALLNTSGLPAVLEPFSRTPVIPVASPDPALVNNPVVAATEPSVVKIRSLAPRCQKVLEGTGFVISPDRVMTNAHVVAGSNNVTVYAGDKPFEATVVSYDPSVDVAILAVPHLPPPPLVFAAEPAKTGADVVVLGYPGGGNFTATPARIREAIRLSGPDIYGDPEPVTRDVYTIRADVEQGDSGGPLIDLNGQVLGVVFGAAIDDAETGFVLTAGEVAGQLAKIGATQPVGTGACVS
Mtb hypoxia rep: PubChem AID 1159583. M. tuberculosis hypoxia-regulated fluorescent reporter, fluorescence. fluorescence inhibition, % (test concentration not listed). 300,000 compounds, 0.1% hits; in the data active = fluorescence inhibition mostly above about 23%, no sharp cut-off; inactive = mostly below about 17%
RecA splice inh: Mtb RecA intein splicing inhibitors, primary screen, biochemical, fluorescence, HTS | Protein RecA (Mycobacterium tuberculosis (strain ATCC 25618 / H37Rv)), P9WHJ3 | cell-free RecA intein splicing | inhibition, % (concentration not given with the values) | 290,000 compounds, 0.75% hits; in the data active = inhibition above about 30%;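 also: 0% = vehicle wells and 100% = reference inhibitor control wells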
Mtb UGM inh: M. tuberculosis UGM enzyme inhibitors, primary screen, biochemical, fluorescence polarization, single point; inhibition, % at 10 µM; UDP-galactopyranose mutase (Mycobacterium tuberculosis (strain ATCC 25618 / H37Rv)), …; purified UGM, fluorescence polarization probe displacement; 320,000 compounds, 0.06% hits; AID 504406, 2011; in the data active = inhibition above about 10%, passing the limit was not always enough
Mtb betalactam: beta-lactam sensitization of Mtb H37Rv, H37Rv | M. tuberculosis H37Rv growth with meropenem, percent inhibition | inhibition, % at 25 µM | 330,000 compounds, 0.27% hits | AID 434955, 2010; call rule not given here;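 also: growth measured after seven days incubation then overnight dye step; 0% = bacteria only wells and 100% = bacteria with antibiotic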
* = called active by the depositor; . = not tested or not shown. Only some compounds are listed: those with a hit (about 0.77% of all), similar ones and a draw of the others.

SMILES	Rv3671c protease	Mtb hypoxia rep	RecA splice inh	Mtb UGM inh	Mtb betalactam
CCN1C(=O)CSC1=NS(=O)(=O)c1ccccc1	.	-1	.	.	.
O=C(O)c1ccc(-n2[nH]c3c(c2=O)CCCC3)cc1	7	12	2	3	-4
NC(=O)Cn1cc(C=C2C(=O)NC(=O)NC2=O)c2ccccc21	.	9	-3	30*	-10
O=[N+]([O-])c1ccc(NN=Cc2cc(Br)ccc2O)nc1	.	37*	.	.	.
C=CCNc1nc(C(=O)OCC(=O)NCc2cccc(Cl)c2)cs1	-4	34*	.	4	0
O=C(/C=C/c1ccccc1)c1ccc2c3c(cccc13)CC2	-20	25	34*	0	70
COC1OC2O[C@@]3(C)CCC4C(C)CCC(C1C)[C@@]24OO3 (some centres not stated)	.	90*	.	.	.
COc1cc(C2C(C#N)=C(N)Oc3n[nH]c(C)c32)ccc1OC(=O)c1ccccc1 (configuration not stated)	-6	1	38*	-4	7
CC(=O)Oc1cc2c(cc1Cl)C1(CC(c3ccccc3Cl)O2)CC(C)(C)NC(=S)N1 (configuration not stated)	18	.	45*	-1	74
CC(=O)NC1C(=O)N(CCN2CCOCC2)c2ccc(Cl)cc21 (configuration not stated)	.	.	46*	-1	3
CCC(C)Cc1cn(C(CCCCNC(=O)OC(C)(C)C)C(=O)NCCCCCCCCCCC(=O)N2CCN(C(=O)OC(C)(C)C)CC2)nn1 (configuration not stated)	.	-10	.	.	.
NC1=NC(=O)/C(=C\c2ccc(O)c([N+](=O)[O-])c2)S1	0	56*	4	2	47
O=C(O)c1cccc(Cn2c(Cl)c(C=NNC(=O)c3cc4ccccc4cc3O)sc2=O)c1	.	22	.	.	.
O=[N+]([O-])c1ccc(-[n+]2c(-c3ccccc3)cc(-c3ccccc3)cc2-c2ccccc2)cc1	1	-5	0	1	-4
Cc1c(C(=O)N2CC3(CC(c4cccc(NC(=O)CC(c5ccccc5)c5ccccc5)c4)=NO3)CC2C(N)=O)cc([N+](=O)[O-])cc1[N+](=O)[O-] (configuration not stated)	.	-3	.	.	.
COc1cc(C2C(C#N)=C(N)Oc3n[nH]c(-c4cccnc4)c32)ccc1OCC(N)=O (configuration not stated)	-24	15	46*	-1	1
Cc1cc(C(=O)NN=Cc2cccc(OC(=O)c3ccco3)c2)n[nH]1	.	2	.	.	.
CCCC(C#Cc1ccsc1)=C1c2ccccc2C(=O)N1c1ccccc1	.	9	.	.	.
S=C(Nc1ccc2nsnc2c1)N1CCCCCC1	-162	-1	55*	-2	4
O=C(O)CCC(=NNc1ccc(S(=O)(=O)N2CCOCC2)cc1[N+](=O)[O-])c1cccs1	.	21	.	.	.
CC1(C)N=C(SCC(=O)Nc2ccc(Cl)cc2)C(c2ccc(Cl)cc2)=N1	-11	20	44*	-1	-2
COC(=O)Nc1nn(-c2ccc(OC)cc2)c(=O)c(C#N)c1C	2	2	40*	-1	1
COc1cc2c(cc1OC)-c1c3c(cc4c1C(C2)N(C)CC4)OCO3 (configuration not stated)	.	8	.	.	.
CCOC(=O)c1c(CSC(=N)N)n(-c2ccc(Br)cc2)c2cc(Br)c(OC(C)=O)cc12	.	6	.	.	.
CC(C)c1oc(=O)cc2c1C(O)C1OC(=O)[C@@]3(C)CCC(O)[C@@]2(C)C13 (some centres not stated)	.	4	.	.	.
SMILES	Rv3671c protease	Mtb hypoxia rep	RecA splice inh	Mtb UGM inh	Mtb betalactam
CCCCn1c(N)c(C(=O)NCc2cccs2)c2nc3ccccc3nc21	-53	1	75*	1	12
C=C(C)[C@@H]1CC=C(CN2CCN(Cc3ccccc3)CC2)CC1	-1	35*	1	-2	77
COC(=O)c1ccc(-n2c(C)cc(C(=O)CCl)c2C)cc1	10	5	35*	1	100
COC(=O)C1=C(c2cc3ccccc3s2)CC2CCC1N2C(=O)NCc1ccc(C(F)(F)F)cc1 (configuration not stated)	.	11	.	.	.
CN(C(=O)CSc1ncnc2sc3c(c12)CCC3)C1CCS(=O)(=O)C1 (configuration not stated)	-1	32*	.	6	-2
COC(=O)[C@@]12CCCCN1C(c1ccc(-c3ccc(C(C)=O)cc3)cc1)C1C(=O)N(C)C(=O)C12 (some centres not stated)	.	-2	.	.	.
O=c1cc(Nc2cccc(Br)c2)[nH]c(=O)[nH]1	-2	14	2	0	0
Cc1cc(C)[n+]2[nH]c(N)c(N=Nc3ccccc3)c2n1	-26	50*	1	-1	97
C=C(C)C(=O)Nc1cccc(C2=NOC3(C2)CC(C(N)=O)N(C(=O)C=CC)C3)c1 (configuration not stated)	.	-2	.	.	.
CCOC1OC(C(=O)N2CCN(C)CC2)=CC(C2CCCCC2)C1CCCO (configuration not stated)	.	-3	.	.	.
COc1cc(C2(c3ccc(O)c(OC)c3)C(=O)Nc3c(C)cc(Br)cc32)ccc1O	6	9	42*	1	-5
COc1ccc(C2C(C#N)=C(N)Oc3n[nH]c(C)c32)cc1Cn1nc(C)c([N+](=O)[O-])c1C (configuration not stated)	-3	.	84*	1	4
CC1(C)CC2(CC(c3ccccc3F)c3cc(Cl)c(O)cc3O2)NC(=S)N1 (configuration not stated)	-7	-4	3	0	-4
CN(C)c1ccc2nc3c(=O)[nH]c(=O)nc-3n(CC(O)C(O)C(O)CO)c2c1 (configuration not stated)	-392	.	5	61*	13
CC1=C(C)/C(=N\OS(=O)(=O)c2ccccc2)C=CC1=O	-4	.	41*	6	100
COC1=C(N)C(=O)c2nc(-c3nc(C(=O)O)c(C)c(-c4ccc(OC)c(OC)c4O)c3N)ccc2C1=O	4	.	.	.	80
CCCCCCCOC(=O)c1ccc(OC(=O)c2cccnc2)cc1	-3	5	64*	0	3
COC(=O)c1sc(-c2cccs2)cc1NC(=O)/C=C/C(=O)O	5	.	42*	2	-8
CCC1(CC)C(=O)C2=C3C(CC(C(=O)OC)CC(C(=O)OC)C31)n1c(=O)n(-c3ccccc3)c(=O)n1C2C (configuration not stated)	.	10	.	.	.
CC=CC=CC(=O)Nc1cccc(C2=NOC3(C2)CC(C(N)=O)N(C(=O)C2CCC(=O)N2)C3)c1 (configuration not stated)	.	7	.	.	.
CC(=O)Cn1ncc(Br)c(Br)c1=O	.	15	11	.	.
CCOC(=O)c1c(CCl)nc2ccccc2c1-c1ccccc1	1	.	41*	-1	97
